Screens from PubChem BioAssay.
Only some compounds are listed: those with a hit (about 6.5% of all), similar ones and a draw of the others.
Abs 340nm = compound light absorbance at 340 nm, profiling panel, artefact control, biochemical, MLSMR library, data from PS, PMK, MK assays; compound absorbance at 340 nm, fold over control; fold change at 10 µM; 65,000 tested, under 10 active;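 active = at 10 µM dose, initial 340 nm absorbance at least 2 fold that of control wells; inactive = change under 2 fold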;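 also: initial absorbance extrapolated from kinetic A340 decline of NADH oxidation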
NADH enzymes = inhibitors of PK/LDH coupling enzymes, profiling panel, artefact control, biochemical, MLSMR library | coupled PK/LDH NADH assays, four targets | IC50, µM (top dose mostly 10 µM) | 65,000 compounds, 0.02% hits;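 active = single-dose screening hits from any of four coupled enzyme assays that gave an IC50 when retested across doses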;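 also: the DPM-DC format reads NADH fluorescence rather than 340 nm absorbance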
PMK inhibit = S. pneumoniae PMK inhibitors, primary screen, biochemical, mevalonate pathway, pilot trial included; inhibition, % at 10 µM; purified PMK, PK/LDH-coupled NADH absorbance 340 nm; phosphomevalonate kinase (Streptococcus pneumoniae D39); 65,000 compounds, 0.49% hits;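 active = top-ranked compounds by inhibition in the single 10 µM screen, taking a fixed number of the strongest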
MK inhibit = S. pneumoniae MK inhibitors, primary screen, biochemical, PK/LDH-coupled NADH absorbance. purified MK, PK/LDH-coupled NADH absorbance 340 nm. inhibition, % at 10 µM. 65,000 compounds, 0.48% hits. AID 555, 2006;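 active = ranked among the strongest by inhibition in the single 10 µM screen, a fixed top-ranked set picked for dose follow-up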
Fluor 339 460 = intrinsic fluorescence of library compounds, ex339/em460 – biochemical, MLSMR library, data from DPM-DC assay, artefact control, profiling panel | compound autofluorescence, ex339/em460 nm, NADH buffer; hits give high values; 1 = no-compound wells, NADH background | fluorescence fold increase at 10 µM | 65,000 compounds, 5.5% hits | AID 709, 2007;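 active = at 10 µM, mean starting fluorescence two-fold or more over control wells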;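 also: signal is the first read of a kinetic run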
DPM-DC inhibit = S. pneumoniae DPM-DC inhibitors, primary screen, biochemical, PK/LDH-coupled NADH fluorescence; purified DPM-DC; calls only at 10 µM; 65,000 compounds, 0.49% hits; AID 556, 2006;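 active = the 320 compounds with the highest percent inhibition in the single-dose primary screen, excluding strongly autofluorescent ones, cut at about 32% in these data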;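 also: kinetic rate of NADH fluorescence loss reporting ADP formed by the decarboxylase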
Large screens that a line does not name were inactive; ! = not active in a repeat.

CCc1nnc(NC(=O)Cn2nnc(-c3ccccc3F)n2)s1	none
COc1nc(-c2ccccc2)cc(-c2ccc(OC)c(OC)c2)n1	Fluor 339 460 2.2 (not shown: DPM-DC inhibit)
CCOc1cc(-c2nc3ccccn3c2NCC2CCCO2)ccc1O (stereo not given)	Fluor 339 460 3.02 (not shown: DPM-DC inhibit)
N#Cc1nc(-c2ccc(OCc3ccccc3)cc2)oc1NCc1ccco1	Fluor 339 460 2.41
Cc1cccc(N2CCN(c3nc4ccc(Cl)cc4n4cnnc34)CC2)c1C	Fluor 339 460 2.08 (not shown: DPM-DC inhibit)
CCOC(=O)c1cc2c(=O)n3cccc(C)c3nc2n(CC2CCCO2)c1=NC(C)=O (stereo not given)	Fluor 339 460 2.92 (not shown: DPM-DC inhibit)
CCOc1ccc2[nH]c(C)c(CN3CCOCC3)c(=O)c2c1	none
COc1ccc2sc(N3C(=O)C4CC=C(C)CC4C3=O)nc2c1 (stereo not given)	none
CCOC(=O)c1c(C(F)(F)C(F)(F)C(F)(F)C(F)(F)F)n[nH]c1C	none
CCOC(=O)CC1=CC(C)(CC(=O)OCC)C(C#N)(C#N)C(N)=C1C#N (stereo not given)	none
CCOC(=O)c1ccc(NC(=O)c2c(O)c3ccccc3n(C)c2=O)cc1	none
N#Cc1nc(-c2ccc(Cl)cc2)oc1NCc1ccco1	Fluor 339 460 2.11 (not shown: DPM-DC inhibit)
COc1ccc(C(=O)Cn2c(=O)c(CCC(=O)O)nn3c4ccccc4nc23)cc1OC	Fluor 339 460 2.83
Cn1c(=O)[nH]c(=O)c2c1nc(NC1CCCCC1)n2CCO	none
CCOC(=O)N1CCN(C(=O)c2cccn3c(=O)c4sccc4nc23)CC1	Fluor 339 460 2.5 (not shown: DPM-DC inhibit)
CCOC(=O)c1cc2c(=O)n(C)c3ccccc3c2s1	Fluor 339 460 2.8, DPM-DC inhibit active
CCOC(=O)c1snc(C(=O)NC2CCCCC2)c1N	Fluor 339 460 2
COC(=O)c1cc(S(=O)(=O)N2CCOCC2)ccc1Sc1ccccc1N	none
COc1cc(C2c3c(n[nH]c3C)C(=O)N2c2ccc(C)cc2)ccc1O (stereo not given)	MK inhibit 10.0
O=C(Nc1cccc2nsnc12)c1cccs1	Fluor 339 460 3.61! (not shown: DPM-DC inhibit)
Cc1cc(-c2ccccc2)n2ncc(C#N)c2n1	Fluor 339 460 2.11 (not shown: DPM-DC inhibit)
O=C(CCOc1ccccc1)Nc1ccc(S(=O)(=O)N2CCCC2)cc1	none
CSc1nc(N)c(C#N)c(-c2ccc(Cl)cc2)c1C#N	none
Cn1c(-c2ccc(F)cc2)cnc1SCC(=O)N1CCCCC1	none
CCOc1cccc(OCCOCCN2CCCC2)c1	MK inhibit 45.0
N#Cc1nc(Cc2ccccc2)oc1N1CCC(C(N)=O)CC1	none
Cc1ccc(NC(=O)COS(=O)c2ccc(C)cc2)cc1 (stereo not given)	none
O=C(Cn1c(=O)oc2ccccc21)N1CCCCC1	none
CCOc1ccc(Nc2oc(-c3ccco3)nc2C#N)cc1	none
CCOC(=O)N1CCN(C(=O)COc2ccc3c(c2)C(=O)CC2(CCN(C(C)=O)CC2)O3)CC1	Fluor 339 460 5.05 (not shown: DPM-DC inhibit)
CC1CC(C)CN(Cc2nc(N)nc(Nc3ccc4ccccc4c3)n2)C1 (stereo not given)	none
Cc1c(CCC(=O)O)c(=O)oc2cc(O)ccc12	Fluor 339 460 2.12 (not shown: DPM-DC inhibit)
CCN(CC)S(=O)(=O)c1ccc(C(=O)OCC(=O)N2CCN(C(=O)c3ccco3)CC2)cc1	MK inhibit 48.0
CCOc1cc2[nH]c(=O)n(Cc3cccc(OC)c3)c(=O)c2cc1OCC	Fluor 339 460 2.02
O=C1c2ccccc2NC(c2ccc(F)cc2)N1Cc1ccco1 (stereo not given)	Fluor 339 460 3.82 (not shown: DPM-DC inhibit)
CCCN(CC(=O)c1cc(C)n(C)c1C)S(=O)(=O)c1cccc(C(F)(F)F)c1	Fluor 339 460 2.93, DPM-DC inhibit active
CCOC(=O)C1CCCCN1C(=O)CCc1c(C)nc2cc(-c3ccccc3)nn2c1C (stereo not given)	none
Oc1cccc(/C=N/c2c(-c3ccco3)nc3ccccn23)c1	Fluor 339 460 2.13 (not shown: DPM-DC inhibit)
CCOc1ccc(CC(=O)C2C(=O)CCCC2=O)cc1OCC	none
O=c1cc(-c2ccccc2)[nH]c2nc3ccccc3n12	Fluor 339 460 2.48 (not shown: DPM-DC inhibit)
O=C(COC(=O)c1cncc(Br)c1)NCCC1=CCCCC1	none
CC(=O)c1sc2nc(-c3cccs3)cc(C(F)(F)F)c2c1N	none
Cc1cc(NC(=O)c2cnc3ccccn3c2=O)no1	Fluor 339 460 3.7
